From PubChem BioAssay
“And” between values parts separate entries of the source, which are not always exact repeats. Equal entries are not always repeated. The source made the active and inactive calls. Unless noted, the rule behind the calls is not given here.

Key:
[1] = P. berghei load reduction in hepatocytes – cell-based, HepG2, luciferase luminescence, HepG2 viability, primary screen (AID 624349; in the data active = parasite load remaining mostly below about 12%, no sharp cut-off; inactive = mostly above about 10%;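 note: 100% = mean of DMSO negative control wells on the same plate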); details: P. berghei liver stage in HepG2, luciferase luminescence, concentration not given here; parasite load remaining: stronger effect = lower value; viability: measured here: HepG2 viability without parasites
[2] = liver-stage malaria parasite load reduction – cell-based, known kinase inhibitor set, luminescence, hepatoma host viability (AID 624392); details: Plasmodium liver stage in hepatoma cells, luciferase luminescence, concentration not given here; liver cell % of control: measured here: host liver cell viability; parasite % of control: stronger effect = lower value;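 note: infected cells incubated roughly two days before readout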
[3] = signal quenchers or enhancers, Cy5 substrate/SSB – biochemical, NIH Clinical Collection, E. coli SSB, artefact control for HCV NS3 helicase inhibitor project (AID 743268); details: Cy5-oligo bound E. coli SSB, fluorescence interference
[4] = system: Hepatitis C virus NS3 helicase; experiment: blockers of NS3h binding to DNA – biochemical, fluorescence polarization, NIH Clinical Collection, primary screen (AID 743270); details: NS3 helicase binding to Cy5-dT15 DNA, stronger effect = higher value, concentration not given here
[5] = biological target: Single-stranded DNA-binding protein (Escherichia coli (strain K12)) (UniProt P0AGE0); experiment: SSB-ssDNA binding inhibitors – biochemical, fluorescence polarization, NIH Clinical Collection, counter-screen for HCV NS3 helicase inhibitor project (AID 743271; in the data active = inhibition above about 28%); details: E. coli SSB-DNA binding, stronger effect = higher value, concentration not given here
[6] = compounds distorting NS3 helicase fluorescence signal – biochemical, NIH Clinical Collection, artefact control for HCV NS3 helicase inhibitor project (AID 743272); details: fluorescence interference counterscreen, HCV NS3 helicase assay; stronger effect = lower value;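 note: HCV NS3 helicase with a Cy5 labelled single stranded DNA probe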

COc1cc2ncnc(Nc3ccc(NC(=O)c4ccccc4)cc3)c2cc1OC
parasite load remaining [1]: 41.1% (inactive) | viability [1]: 100%

COc1cc(NC(=O)c2cnc(N)s2)cc(C(=O)Nc2cccc(C(F)(F)F)c2)c1
liver cell % of control [2]: 98.2% | parasite % of control [2]: 79% (inactive)

O=C1Nc2ccc(Br)cc2/C1=C/c1cc2c([nH]1)CCCC2
parasite load remaining [1]: 44.1% (inactive) | viability [1]: 66.2%

O=C1NC(=O)C(c2cn(CCCn3ccnc3)c3ccccc23)=C1Nc1ccccc1
parasite load remaining [1]: 35% (inactive) | viability [1]: 61.8%

Nc1nc(O)c(C2=C3C(=Nc4ccccc43)C(=O)NCC2)[nH]1
parasite load remaining [1]: 45.8% (inactive) | viability [1]: 99.9%

CC(C)(C)c1ccc(S(=O)(=O)Nc2ccc(-n3ccnc3)cc2)cc1
parasite load remaining [1]: 37.4% (inactive) | viability [1]: 67.1%

O=C1NC(=O)/C(=C/c2ccc3c(c2)OCO3)S1
parasite load remaining [1]: 37.6% (inactive) | viability [1]: 63.8%

O=C1Cc2c([nH]c3ccc([N+](=O)[O-])cc23)-c2ccccc2N1
parasite load remaining [1]: 65.2% (inactive) | viability [1]: 128% | liver cell % of control [2]: 82.9% | parasite % of control [2]: 65.2% (inactive)

CC[C@H]1OC(=O)[C@H](C)C(=O)[C@H](C)[C@@H](O[C@@H]2O[C@H](C)C[C@H](N(C)C)[C@H]2O)[C@](C)(OC)C[C@@H](C)C(=O)[C@H](C)[C@@H]2N(CCCCn3cnc(-c4cccnc4)c3)C(=O)O[C@@]21C
parasite load remaining [1]: 32.3% (inactive) | viability [1]: 63.9% | fluorescence ratio [3]: 0.97 (inactive) | inhibition [4]: -9.83% (inactive) | inhibition [5]: 1.18% (inactive) | fluorescence ratio [6]: 0.92 (inactive)

Cc1ccc(C(=O)Nc2cccc(C(F)(F)F)c2)cc1NC(=O)c1ccno1
liver cell % of control [2]: 103% | parasite % of control [2]: 87.9% (inactive)

OCC(O)CCO/N=C1/C(c2c(O)[nH]c3ccccc23)=Nc2ccccc21 (stereo unspecified)
parasite load remaining [1]: 25.4% (inactive) | viability [1]: 80.9%

COc1cc(N2CCC(O)CC2)ccc1Nc1nnc(Cl)c(Nc2ccccc2S(C)(=O)=O)n1
liver cell % of control [2]: 86.2% | parasite % of control [2]: 80.5% (inactive)

Nc1ncnc2c1cnn2-c1ccccc1
parasite load remaining [1]: 72% (inactive) | viability [1]: 108%

CC(C)n1cnc2c(N(C)c3cccc(Cl)c3)nc(N(CCO)CCO)nc21
liver cell % of control [2]: 93.8% | parasite % of control [2]: 100% (inactive)

Cn1nc2c3c(cccc31)C(=O)c1ccccc1-2
parasite load remaining [1]: 28.1% (inactive) | viability [1]: 83.8%

Cc1ccc(C(=O)Nc2cccc(C(F)(F)F)c2)cc1Nc1ccccn1
liver cell % of control [2]: 95% | parasite % of control [2]: 54.6% (inactive)

COc1cc(C(=O)NC2CCN(C)CC2)ccc1Nc1ncc2c(n1)N(Cc1ccccc1)CCC(=O)N2C
liver cell % of control [2]: 97.7% | parasite % of control [2]: 579% (inactive)

COc1cc(Nc2ncc3ccn(-c4cccc(CCC#N)c4)c3n2)cc(OC)c1OC
parasite load remaining [1]: 50.6% (inactive) | viability [1]: 164%

CCN1CCN(Cc2ccc(NC(=O)c3cc(NC(=O)c4cc(C)on4)cc(OC)c3)cc2C(F)(F)F)CC1
liver cell % of control [2]: 99.3% | parasite % of control [2]: 92.3% (inactive)

COc1cc(C(=O)NC2CCN(C)CC2)ccc1Nc1ncc2c(n1)N(CCc1ccccc1)CCC(=O)N2C
liver cell % of control [2]: 98.4% | parasite % of control [2]: 343% (inactive)

CCN1C(=O)CC(C(C)C)N(C2CCCC2)c2nc(Nc3ccc(C(=O)NC4CCN(C)CC4)cc3OC)ncc21 (stereo unspecified)
liver cell % of control [2]: 102% | parasite % of control [2]: 87.6% (inactive)

COC(=O)c1ccc2c(c1)[nH]c(=O)c1c(Nc3ccc(OC(F)(F)F)cc3)ncnc12
liver cell % of control [2]: 107% | parasite % of control [2]: 97.4% (inactive)

COc1cc(O)c2c(c1)oc(=O)c1c3cc(O)c(O)cc3oc21
liver cell % of control [2]: 107% | parasite % of control [2]: 36.8% (inactive)

CCN1CCN(Cc2ccc(NC(=O)c3cc(NC(=O)c4cncc(-c5cccs5)c4)cc(OC)c3)cc2C(F)(F)F)CC1
liver cell % of control [2]: 101% | parasite % of control [2]: 88.5% (inactive)

CCN1CCN(Cc2ccc(NC(=O)c3ccc(C)c(NC(=O)c4cccc5[nH]ccc45)c3)cc2C(F)(F)F)CC1
liver cell % of control [2]: 103% | parasite % of control [2]: 99.7% (inactive)

COc1cc(NC(=O)c2nccn2C)cc(C(=O)Nc2cccc(C(F)(F)F)c2)c1
liver cell % of control [2]: 91.3% | parasite % of control [2]: 84.5% (inactive)

CCN1CCN(Cc2ccc(NC(=O)c3ccc(C)c(NC(=O)C(=O)c4c[nH]c5ccccc45)c3)cc2C(F)(F)F)CC1
liver cell % of control [2]: 69.8% | parasite % of control [2]: 99.9% (inactive)

Cc1ccc(-c2c(C(=O)CCl)n(CCO)c3ncnc(N)c23)cc1
liver cell % of control [2]: 90.7% | parasite % of control [2]: 86.5% (inactive)

O=C(Nc1cccc(-c2csc(Nc3ccc(Cl)cc3)n2)c1)c1cccc(C(F)(F)F)c1
liver cell % of control [2]: 97.6% | parasite % of control [2]: 115% (inactive)

COc1cc(NC(=O)c2nccnc2N)cc(C(=O)Nc2cccc(C(F)(F)F)c2)c1
liver cell % of control [2]: 97.3% | parasite % of control [2]: 84.9% (inactive)

CN(C)C1=NC(=O)C(=Cc2ccc(-c3ccc(S(N)(=O)=O)cc3)o2)S1
liver cell % of control [2]: 99.8% | parasite % of control [2]: 84.6% (inactive)

C=CC(=O)Nc1ccc(N(C)c2ccnc(Nc3ccc(N4CCN(C)CC4)cc3)n2)cc1
liver cell % of control [2]: 107% | parasite % of control [2]: 27.8% (inactive)

Cc1ccc(C(=O)Nc2cccc(C(F)(F)F)c2)cc1Nc1ncnc2nc[nH]c12
liver cell % of control [2]: 108% | parasite % of control [2]: 64.6% (inactive)

COc1cc(NC(=O)c2csc(N)n2)cc(C(=O)Nc2cccc(C(F)(F)F)c2)c1
liver cell % of control [2]: 88.9% | parasite % of control [2]: 39.6% (inactive)

NS(=O)(=O)c1ccc(-c2ccc(C=C3C(=O)c4ccccc4C3=O)o2)cc1
liver cell % of control [2]: 102% | parasite % of control [2]: 96.4% (inactive)

CC(C)n1cnc2c(NCc3ccc(S(N)(=O)=O)cc3)nc(NCc3ccc(S(N)(=O)=O)cc3)nc21
liver cell % of control [2]: 102% | parasite % of control [2]: 108% (inactive)

CC(=O)Nc1ccc(C(C)C(=O)Nc2ncc(C(C)C)s2)cc1 (stereo unspecified)
liver cell % of control [2]: 53.4% and 52.2% and 52.5% | parasite % of control [2]: 136% (inactive) and 128% (inactive) and 133% (inactive)

Cc1cc(C(=O)Nc2cc(Nc3ccc4c(C=Cc5ccccn5)n[nH]c4c3)ccc2F)n(C)n1
liver cell % of control [2]: 75.4% and 84.5% and 95.8% | parasite % of control [2]: 17.4% (inactive) and 18.3% (inactive) and 40.1% (inactive)

C=CC(=O)Nc1cccc(Oc2ncnc3[nH]cc(-c4cnc5ccccc5c4)c23)c1
liver cell % of control [2]: 100% | parasite % of control [2]: 112% (inactive)

CCN1CCN(Cc2ccc(NC(=O)c3ccc(C)c(NC(=O)c4ccno4)c3)cc2C(F)(F)F)CC1
liver cell % of control [2]: 100% | parasite % of control [2]: 100% (inactive)

CC(C)n1cnc2c(Nc3ccc(C(=O)O)cc3)nc(Cl)nc21
liver cell % of control [2]: 88.9% | parasite % of control [2]: 123% (inactive)

O=C1NN(c2ccccc2)C(=O)C1=Cc1ccc(-c2ccc(Cl)cc2)o1
liver cell % of control [2]: 98.7% | parasite % of control [2]: 92.2% (inactive)

CCN1C(=O)CC(c2ccccc2)N(C2CCCC2)c2nc(Nc3ccc(C(=O)NC4CCN(C)CC4)cc3OC)ncc21 (stereo unspecified)
liver cell % of control [2]: 94.4% | parasite % of control [2]: 83.8% (inactive)

Cc1ccc(C(=O)Nc2cccc(C(F)(F)F)c2)cc1NC(=O)c1nccn1C
liver cell % of control [2]: 99.8% | parasite % of control [2]: 33.1% (inactive)

Nc1ncc(-c2cccnc2)nc1C(=O)c1cccnc1
liver cell % of control [2]: 98.8% | parasite % of control [2]: 75.4% (inactive)

CCN1C(=O)CCN(C2CCCC2)c2nc(Nc3ccc(C(=O)NC4CCN(C)CC4)cc3OC)ncc21
liver cell % of control [2]: 91.7% | parasite % of control [2]: 362% (inactive)

COc1cc(NC(=O)c2cncc(-c3ccc(C#N)cc3)c2)cc(C(=O)Nc2cccc(C(F)(F)F)c2)c1
liver cell % of control [2]: 98.8% | parasite % of control [2]: 101% (inactive)

CCN1CCN(Cc2ccc(NC(=O)c3cc(NC(=O)N4CCNC4=O)cc(OC)c3)cc2C(F)(F)F)CC1
liver cell % of control [2]: 96.3% | parasite % of control [2]: 12.4% (active)

COc1cc(NC(=O)c2ccnnc2)cc(C(=O)Nc2cccc(C(F)(F)F)c2)c1
liver cell % of control [2]: 93.4% | parasite % of control [2]: 97.5% (inactive)

CC(C)n1cnc2c(N(C)c3ccccc3)nc(N(CCN(C)C)Cc3ccccc3)nc21
liver cell % of control [2]: 84.5% | parasite % of control [2]: 24.1% (inactive)
